Bioassay records deposited in PubChem by National Center for Advancing Translational Sciences (NCATS).
Only some compounds are listed: those with a hit (about 5.7% of all), similar ones and a draw of the others.
PI4K2A inh = PI4K2A (human) kinase inhibition. activity change, negative = inhibition, % at 76.9 µM. 0.13% of 420,000 active. Q9BTU6. purified PI4K2A, ADP-Glo luminescence, 1 h; stronger effect = lower value; in the data active means activity change below about -50%; inconclusive means mostly about -30% to -49%;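 further: -100% = wells without enzyme as full effect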
Target sequence (Q9BTU6 whole entry, looked up): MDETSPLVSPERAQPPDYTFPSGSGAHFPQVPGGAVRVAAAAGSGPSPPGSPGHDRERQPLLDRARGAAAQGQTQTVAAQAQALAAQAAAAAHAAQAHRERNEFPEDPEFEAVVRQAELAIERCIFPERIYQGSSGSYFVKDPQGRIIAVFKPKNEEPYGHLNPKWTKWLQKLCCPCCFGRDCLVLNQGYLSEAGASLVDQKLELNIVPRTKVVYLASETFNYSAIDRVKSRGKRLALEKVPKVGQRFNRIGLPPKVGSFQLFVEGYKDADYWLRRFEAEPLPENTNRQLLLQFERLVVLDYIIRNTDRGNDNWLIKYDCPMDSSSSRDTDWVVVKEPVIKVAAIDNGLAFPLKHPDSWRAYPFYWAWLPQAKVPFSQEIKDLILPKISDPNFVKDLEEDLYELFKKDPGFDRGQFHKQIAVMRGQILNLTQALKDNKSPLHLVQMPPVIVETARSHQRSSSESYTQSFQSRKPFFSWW
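Compounds are screened against recombinant PI4K2A using PI as substrate and ATP, the latter dispensed at 300 microM. Reactions run one hour at ambient temperature before ADP-Glo detection; full inhibition defined by wells lacking enzyme.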
A549 tox = counter-screen for Nrf2 inhibitors: cytotoxicity in A549 cells; A549 ARE-Fluc cells, CellTiter-Fluor viability, 18-24 h; Potency, µM (series often up to 46 µM), inactives show top-dose activity change, negative = cytotoxicity, hits mostly inhibitors; 0.16% of 390,000 active; further: potency means the concentration at half of the fitted maximal effect
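A549 ARE_Fluc cells in 5% FBS OPTI-MEM were exposed to compounds in concentration-response for 18-24 h at 37 deg C. Viability was read by CellTiter-Fluor fluorescence (Ex 405/Em 525) after 30 min, before the luciferase read.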
KB-V1 cytotox = kills drug-selected multidrug resistant KB-V1 cells. KB-V1 MDR cells viability, CellTiter-Glo, 72 h. Potency, µM (titrated, usually from 46.1 µM), usual class: cytotoxic. 3.4% of 400,000 active. AID 1347076; further: potency means the concentration at half of the fitted maximal effect; nearly all actives have a fitted effect of over 60% in size
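Drug-selected KB-V1 cells, grown in DMEM lacking phenol red with 10% FBS, receive compound titrations; after three days at 37 degrees C, surviving cell ATP is quantified by CellTiter-Glo luminescence and responses normalized and curve-fitted.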
Nrf2 inh = inhibitors of Nrf2 signaling. Potency, µM (doses to about 46 µM), inactives show top-dose activity change, negative = inhibition, hits mostly inhibitors. 2.1% of 360,000 active. AID 504444. A549 ARE-Fluc reporter, luciferase luminescence, 18-24 h; further: potency means the concentration at half of the fitted maximal effect; nearly all actives have a fitted effect of over 60% in size
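Two sequential reads on A549 ARE_Fluc cells exposed to compound for 18-24 h: a CellTiter-Fluor fluorescence read for viability, then a luciferase luminescence read for Nrf2/ARE activity.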
KB-3-1 cytotox = kills parental KB-3-1 adenocarcinoma cells; KB-3-1 viability, CellTiter-Glo ATP luminescence, 72 h; Potency, µM (top dose mostly 46.1 µM), most hits filed as cytotoxic; 1.4% of 400,000 active; AID 1347075; further: potency means the concentration at half of the fitted maximal effect; nearly all actives have a fitted effect of over 60% in size
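Parental KB-3-1 adenocarcinoma cells in phenol-red-free DMEM with 10% FBS were pin-treated with compounds at several concentrations, incubated 72 h at 37 °C, and viability read by CellTiter-Glo luminescence; concentration-effect curves were fitted after normalization.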
Giardia killer = kills Giardia lamblia. AID 540267. activity change, % at 7.66 µM, hits read low. 0.15% of 340,000 active. Giardia lamblia trophozoite viability; in the data active means activity change below about -80%; inconclusive means between about -30% and that limit;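 further: parasites exposed to compound for two days anaerobically before the ATP read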
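Trophozoite viability was measured as ATP-dependent luminescence, read 15-30 min after reagent addition. Before that, parasites at 100 cells/well were exposed to compounds for 48 h, anaerobically, at 37 deg C.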
An asterisk follows results filed as active; i = inactive; ? = inconclusive; . = no result shown. Unless noted, the call rests on the fitted dose curve; in most records, active means well fitted curve in the direction sought with a large enough effect; inconclusive means small, poorly fitted or top-dose-only effect, or another doubt; inactive means no such curve, though single readings can be large; an effect the other way counts as inactive or inconclusive. Unless noted, on the % scale 0 is the no-effect control and ±100 the full control effect.

SMILES	PI4K2A inh	A549 tox	KB-V1 cytotox	Nrf2 inh	KB-3-1 cytotox	Giardia killer
COC(=O)[C@H]1C[C@@]2(Oc3ccc(Br)cc3)c3ccccc3N(C(=O)OC(C)(C)C)[C@H]2N1C(=O)OC(C)(C)C	3	.	.	.	.	.
COP(=O)(O)CCOCCC(CC(C)C)NC(=O)OCc1ccccc1 (stereo not drawn)	1	.	.	.	.	.
CCCn1c(=O)c2c(nc3n2CCN3Cc2ccco2)n(C)c1=O	2	3%	i	-20%	i	11
N#CCc1c(C#N)c(N)nc(N2CCN(Cc3ccc4c(c3)OCO4)CC2)c1C#N	12	14%	21µM*	-12%	?	-4
O=C(CCCn1c(=S)[nH]c2cc3c(cc2c1=O)OCO3)N1CCN(c2ccc(F)cc2)CC1	-3	-16%	i	?	i	11
CCOc1ccc(N(C)S(=O)(=O)c2ccc3c(c2)C(C)(C)C(=O)N3C)cc1	2	4%	i	?	i	.
COc1ccc(CCn2c(=S)[nH]c(=O)c3nccnc32)cc1OC	.	?	.	18µM*	.	-17
CCOCCOC(=O)C1=C(C)Nc2ccc(C)cc2S1	2	-2%	13µM*	16%	i	-6
O=C(Nc1cccc(S(=O)(=O)N2CCOCC2)c1)c1ccc2c(=O)n3c(nc2c1)CCCCC3	-7	?	?	21µM*	i	0
COc1ccc(CCNC(=O)Cc2c(C)c3c(cc(C)c4c(C)coc43)oc2=O)cc1OC	0	-2%	.	-5%	.	.
COCCC1CCCCN1C(=O)c1cccc(OC2CCN(S(C)(=O)=O)CC2)c1 (stereo not drawn)	3	2%	i	-26%	i	-5
CCc1ccc(N2C(=O)CSC23C(=O)N(Cc2ccc(C)cc2)c2ccccc23)cc1 (stereo not drawn)	2	-3%	12µM*	-96%	?	.
COc1ccc2nc(Nc3nc(CSc4nnnn4-c4ccccc4)cc(=O)[nH]3)nc(C)c2c1	0	-13%	16µM*	-2%	?	17
O=C(c1ccc(Br)s1)N1CCN(C/C=C/c2ccccc2)CC1	-5	-2%	15µM*	6%	i	12
OCc1cc(Br)ccc1OCc1nc2ccccc2s1	15	4%	5.2µM*	?	i	-5
On1c(-c2ccc(Cl)cc2)nc2ccccc21	-7	0%	i	?	i	-22
O=C1C=C(c2ccccc2)C(=O)N1Nc1ccccc1	17	-15%	i	-1%	?	5
O=C(Nc1ccc(CN2CCCCC2)cc1)Nc1ccc(Br)cc1Cl	2	?	?	-9%	13µM*	12
CCN(CC)c1nc(-c2ccccn2)nc(-c2ccccc2)c1C#N	3	-17%	16µM*	?	?	10
COc1cc(C2c3c(-c4ccccc4O)n[nH]c3C(=O)N2Cc2ccncc2)ccc1O (stereo not drawn)	-14	8%	i	7%	i	.
Nc1cc(N2CCOCC2)c(Cl)cc1[N+](=O)[O-]	0	-11%	6.5µM*	-5%	i	-4
CCCCCCCCN1C(=O)[C@H](CC(=O)NCCCOCCCC)C[C@@]2(C(=O)OC)CC(C)(C)CC=C12	-2	.	23µM*	.	18µM*	.
COc1ccc(OC)c(C(=O)c2ccc(C(=O)Nc3ccccc3)cc2)c1	0	2%	23µM*	-29%	i	0
COc1cc(/C=C/C(=O)c2ccc(O)cc2)ccc1OCC#N	-8	?	18µM*	26µM*	6.5µM*	-11
O=C(N/N=C\c1ccc(O)c([N+](=O)[O-])c1)c1ccccc1-n1cccc1	-1	-4%	16µM*	-7%	i	0
SMILES	PI4K2A inh	A549 tox	KB-V1 cytotox	Nrf2 inh	KB-3-1 cytotox	Giardia killer
CC(=O)N1CCN(c2ccc(NC(=O)c3ccc(C)cc3)cc2)CC1	0	-13%	18µM*	-12%	i	5
CCOc1ccccc1C(=O)Nc1ccc(C(=O)NCC2COc3ccccc3O2)cc1 (stereo not drawn)	2	.	.	.	.	.
Cc1ccsc1CNc1ncnc2ccc(-c3ccc4c(c3)OCO4)cc12	.	-4%	.	?	.	.
Cn1c(=O)c2[nH]c(SCC(=O)N3CCN(c4cccc(C(F)(F)F)c4)CC3)nc2n(C)c1=O	0	.	.	.	.	.
CCCCN1CN2Cc3ccccc3C2CS1(=O)=O (stereo not drawn)	-4	.	.	.	.	.
CC(C)OCCCNC(=S)N1CCC(C(=O)c2ccc(Cl)cc2)CC1	-1	5%	8.2µM*	?	i	5
COc1ccc(-c2noc(-c3ccccc3C(=O)NCc3ccco3)n2)cc1OC	0	0%	3.7µM*	22%	i	-12
COc1ccc(-c2cc(NC=O)c3ncc(-c4cnn(C)c4)n3c2)cc1	-23	.	18µM*	.	?	.
O=C(NCc1cccs1)C1CCN(c2ccc(S(=O)(=O)N3CCOCC3)cc2Cl)CC1	-5	7%	3.7µM*	1%	2.3µM*	-6
CCn1c(SCC(N)=O)nnc1-c1cc2c(C)nn(-c3ccccc3)c2s1	-2	0%	13µM*	-25%	i	-12
CCOC(=O)N1CCN(C(=O)CN(c2ccc(OCc3ccccc3)cc2)S(C)(=O)=O)CC1	-1	-1%	5.2µM*	.	i	10
O=C(NCCSCc1c(F)cccc1Cl)c1ccc(CN2CCOCC2)cc1	-5	0%	16µM*	?	?	25
Cc1ccc(-c2cc3nccc(-c4cc([N+](=O)[O-])ccc4O)n3n2)cc1	-1	-25%	?	?	23µM*	.
O=C(OCC#CCSc1nnc(-c2cccc3ccccc23)o1)c1ccc(F)cc1F	-2	-5%	.	23%	.	.
COC(=O)[C@]12C[C@H](CC(=O)N3CCSCC3)C(=O)N(Cc3ccco3)C1=C[C@H](C(C)C)O[C@@H]2C1CC1	-1	.	.	.	.	.
O=C(NNC(=S)NC(=O)c1ccccc1[N+](=O)[O-])c1ccccc1Cl	1	-2%	i	-9%	i	13
COc1ccc(/C=C/C(=O)NC2CCCCCCC2)cc1S(=O)(=O)N1CCOCC1	-2	-8%	23µM*	?	?	5
COc1ccc(Br)cc1CNC(=O)c1ccc2c(c1)nc1n2CCCCC1	-2	-7%	i	.	i	.
CC(=O)c1sc(Nc2cccc3ccccc23)nc1C	2	17%	i	12%	i	14
CCOC(=O)CCCC(=O)Nc1ncnc2c1C(c1ccccc1)c1c(ccc3ccccc13)O2 (stereo not drawn)	-8	?	i	?	?	-2
